# From PubChem BioAssay
# Hits are enriched below; roughly 8.8% of the tested compounds scored in any of these assays.
# HTT cytoprotect – cytoprotection in Huntington HTT-Q103 PC12 cell model; AID 1471; PC12 HTT-Q103 induced, cytoprotection, ATP luminescence, 40 h; 230,000 compounds, 0.14% hits; Potency, µM (top dose mostly 56.4 µM), without a hit: cytoprotection (ATP increase), most hits filed as activators; further: % of control where 0% means no effect; nearly all actives have a fitted effect of over 45% in size
#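 ATP quantification (ATPlite) reports survival of PC12 cells in which tebufenozide, 100 nM final, switches on Htt exon 1 with 103 glutamines linked to GFP; compounds are titrated.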
# HttQ103 aggreg – reduces HttQ103-GFP aggregates in PC12 cells; PC12 HttQ103-GFP aggregates, Acumen cytometry, 40 h; Potency, µM (series often up to 46.1 µM), inactives show top-dose activity change, negative = inhibition, hits mostly inhibitors; 220,000 compounds, 1.1% hits; AID 1688; further: on the % scale 0 is the no-effect control and ±100 the full control effect; nearly all actives have a fitted effect of over 60% in size
#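 Steps: seed 1500 PC12 HTTQ103-GFP cells/well; add tebufenozide, 100 nM final; add compound titration; add ATPLite reagent; quantify GFP aggregates by laser scanning cytometry.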
# ALDH1A1 block – blocks purified human ALDH1A1 activity; P00352; Purified ALDH1A1, NADH fluorescence, propionaldehyde substrate; Potency, µM (titrated, usually from 75.3 µM), without a hit: top-dose activity, negative = inhibition, usual class: inhibitors; 220,000 compounds, 7.3% hits; AID 1030; active means well fitted inhibition curve with a large enough effect, not every such curve was filed as active; inconclusive means small, poorly fitted or top-dose-only effect, or another doubt; inactive means no such curve, though single readings can be large or run the other way;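 further: plate controls were no enzyme wells and a reference inhibitor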
# Target sequence (P00352 whole entry, looked up): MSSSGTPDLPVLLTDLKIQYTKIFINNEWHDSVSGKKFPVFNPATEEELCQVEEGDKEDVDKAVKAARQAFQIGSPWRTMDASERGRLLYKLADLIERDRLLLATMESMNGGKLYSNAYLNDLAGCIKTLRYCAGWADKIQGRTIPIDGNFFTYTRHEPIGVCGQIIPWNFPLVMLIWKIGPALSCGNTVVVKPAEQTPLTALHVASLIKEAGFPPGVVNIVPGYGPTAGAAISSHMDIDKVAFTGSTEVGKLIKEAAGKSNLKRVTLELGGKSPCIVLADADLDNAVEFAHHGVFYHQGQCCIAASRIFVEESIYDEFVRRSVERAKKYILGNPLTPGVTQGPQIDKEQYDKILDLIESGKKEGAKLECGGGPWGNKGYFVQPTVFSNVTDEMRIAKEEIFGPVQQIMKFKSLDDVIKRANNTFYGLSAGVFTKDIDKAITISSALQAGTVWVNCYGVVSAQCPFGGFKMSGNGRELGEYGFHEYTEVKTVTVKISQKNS
# Lamin A splicing – LMNA splicing modulation; HeLa LMNA splicing GFP/RFP minigene ratio, 48 h; 200,000 compounds, 0.01% hits; Potency, µM (highest dose often 46.1 µM), without a hit: top-dose ratio change, negative = inhibition, hits mostly inhibitors; active means well fitted inhibition curve with a large enough effect in the signal ratio, with a control signal flat, not every such curve was filed as active; inconclusive means small, poorly fitted or top-dose-only effect, or effect the other way, or a change in a side signal; the % refers to the signal ratio; further: on the % scale 0 is the no-effect control and ±100 the full control effect
#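 S3 HeLa cells stably expressing lamin A-EGFP splicing minigene plus DsRed2, 600 cells/well, 48 h compound exposure at 37C. Laser-scanning cytometry; analysed as GFP (500-530 nm)/RFP (575-640 nm) total intensity ratio; 0.5% DMSO vehicle.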
# HPGD block – blocks human HPGD enzyme activity; purified HPGD, NADH fluorescence kinetic, PGE2 substrate; 150,000 compounds, 4.3% hits; Potency, µM, without a hit: at the top dose activity change, negative = inhibition, actives largely listed as inhibitors; AID 894; active means well fitted inhibition curve with a large enough effect, not every such curve was filed as active; inconclusive means small, poorly fitted or top-dose-only effect, or another doubt; inactive means no such curve, though single readings can be large or run the other way; further: on the % scale 0 is the no-effect control and ±100 the full control effect
# Target sequence (P15428 whole entry, looked up): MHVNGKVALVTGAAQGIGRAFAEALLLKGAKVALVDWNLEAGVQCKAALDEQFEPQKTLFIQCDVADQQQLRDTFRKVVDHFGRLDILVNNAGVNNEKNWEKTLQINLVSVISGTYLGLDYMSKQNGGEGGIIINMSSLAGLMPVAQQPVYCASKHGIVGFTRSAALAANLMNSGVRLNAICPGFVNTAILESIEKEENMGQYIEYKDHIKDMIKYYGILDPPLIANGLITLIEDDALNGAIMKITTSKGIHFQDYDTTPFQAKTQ
#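 20 nM HPGD preincubated 15 min at room temperature with compound in 50 mM Tris-HCl pH 8, 0.01% Tween 20. Started with 1 mM NAD+ and 30 uM prostaglandin E2; NADH fluorescence (360/450 nm) read 5 times over 30-s intervals, last minus first.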
# Starred values were filed as active, the others as inactive; ? = inconclusive; · = not tested or not shown; [ ] = remark or other dose. Unless noted, the call rests on the fitted dose curve; in most records, active means well fitted curve in the direction sought with a large enough effect; inconclusive means small, poorly fitted or top-dose-only effect, or another doubt; inactive means no such curve, though single readings can be large; an effect the other way counts as inactive or inconclusive. Potency means the concentration at half of the fitted maximal effect.
SMILES,HTT cytoprotect,HttQ103 aggreg,ALDH1A1 block,Lamin A splicing,HPGD block
CN(C)C(CNC(=S)Nc1cccc(Cl)c1)c1ccccc1 (configuration not stated),8.4%,16.5%,4.9%,·,·
COC(=O)c1sc(N)c(C(=O)OC)c1COC(=O)c1c(C)noc1C,-62.2%,-4.0%,-10.6%,?,17.8µM*
O=C(O)CCC(=O)N1CCc2cc(S(=O)(=O)NCc3cccs3)ccc21,-16.7%,-14.8%,4.4%,-2.4%,25.1µM*
COC(=O)[C@H]1O[C@@H](c2cc(OC)c(C)c(OC)c2O)[C@H](C)[C@@H](O)[C@H]1C,?,·,13.5%,·,-7.8%
COc1ccc(S(=O)(=O)N2CCN(CC(=O)Nc3ccc(C)c(F)c3)CC2)cc1,14.4%[10 µM],-24.2%,10µM*,-17.8%,-8.8%
CN1C(=O)CC(Sc2ccccc2C(=O)O)C1=O (configuration not stated),-1.4%,8.5%,-15.2%,10.0%,-5.1%
CC(C)(C)NC(=O)C(c1cccnc1)N(C(=O)c1ccc(Cl)nc1)C1CCCC1 (configuration not stated),-13.4%[10 µM],6.8%[9.22 µM],5.62µM*,·,·
COc1cccc(-n2nnc3c(=O)n(CC(=O)Nc4ccc(C)cc4)cnc32)c1,-20.1%,-0.2%[9.22 µM],4.9%,·,·
O=C(O)c1[nH]c2ccc(Cl)cc2c1CCN1C(=O)c2ccccc2C1=O,13.1%[10 µM],14.8%[9.22 µM],·,·,·
CCNC(=O)/C(C#N)=C/c1c(N2CCOCC2)nc2ccccn2c1=O,21.0%[10 µM],4.2%,?,-6.3%,?
COc1ccccc1N1CCN(C(c2cc3ccc(C)cc3[nH]c2=O)c2nnnn2C2CCCC2)CC1 (configuration not stated),-32.0%,5.8%,25.1µM*,5.5%,-15.0%
COc1ccccc1CN1CCC2(CC1)CCN(C(=O)c1cccn1C)CC2,2.3%,·,-4.6%,·,-5.1%
Nc1ccccc1SC1CC(=O)N(c2ccc3c(c2)OCO3)C1=O (configuration not stated),-7.1%[10 µM],6.6%[9.22 µM],·,·,·
CC(=O)c1ccc(OCC(C)C)c(CC(C(N)=O)C(N)=O)c1,-7.0%,12.7%,9.6%,6.0%,-10.4%
CC#CCN1c2ccccc2[C@]23C[C@@H](C(=O)OC)N(S(=O)(=O)CCCC)C2=NC(C(=O)OC)=C(C(=O)OC)[C@H]13,9.1%[10 µM],·,2.9%[13.5 µM],-1.0%[9.22 µM],-8.0%
Clc1ccc(Cl)c(-c2nn3c(COc4ccccc4)nnc3s2)c1,-6.0%[0.074 µM],-7.3%,3.55µM*,3.8%,10µM*
CCOC(=O)Cc1csc(N)n1,10.0%,-1.7%,5.6%,-4.5%,-9.8%
O=C(c1cnccn1)N1CCC[C@@]2(CCN(C(c3ccccc3)c3ccccc3)C2)C1,13.8%,·,1.9%,·,-9.3%
CCCCOc1ccc(-c2c(C#N)c(N)nc(SCC(N)=O)c2C#N)cc1,-4.0%[10 µM],-14.2%,?,2.6%,28.2µM*
O=C1c2ccccc2C(=O)N1CCCC(=O)N1CCCc2ccccc21,15.8%[10 µM],11.2%,14.1µM*,-6.4%,-7.5%
O=c1cc(-c2ccccc2)oc2ccccc12,-69.5%,·,-16.9%,·,8.91µM*
Cc1oc(-c2ccc(Cl)cc2)nc1Cn1c(=O)cc(C)c2c(C)nn(-c3ccccc3)c21,·,·,·,-6.6%[46 µM],·
CC1(C)CC(c2nc(-c3ccc([N+](=O)[O-])cc3)cs2)CCO1 (configuration not stated),-20.0%,-3.4%,15.8µM*,-5.2%[46 µM],·
Nc1nnc(Cc2ccc(F)cc2)s1,-7.2%[10 µM],-24.8%[9.22 µM],·,·,·
CCCCNC(=O)/C(C#N)=C/c1ccc2c(c1)OCCO2,?,1.8%,6.31µM*,-9.6%,?
SMILES,HTT cytoprotect,HttQ103 aggreg,ALDH1A1 block,Lamin A splicing,HPGD block
Cc1ccc(S(=O)(=O)N/N=c2\oc3ccccc3cc2C(=O)Nc2cccc(C)c2)cc1,18.2%[10 µM],8.0%,0.159µM*,2.0%,-12.5%
COc1c(Cl)cc(Cl)cc1CNc1ccc(S(N)(=O)=O)cc1,4.3%[10 µM],0.3%[9.22 µM],6.6%,?,·
Cc1cc(=O)[nH]c2c(N=Nc3ccc(O)cc3)c(N)nn12,-10.1%[10 µM],-8.0%[9.22 µM],17.8µM*,·,·
Cc1cc(=O)oc(C)c1C(=O)NCCNC(=O)c1c(C)cc(=O)oc1C,-1.4%,-4.9%,-6.7%,2.1%,-4.0%
O=C(NCc1ccco1)c1ccc(N2CCCC2=O)cc1,-26.5%,20.8%,-4.7%,?,25.1µM*
Cn1cc([N+](=O)[O-])c(C(=O)N(Cc2ccccc2)Cc2ccccc2)n1,2.51µM*,24.3%,-10.0%,1.5%,-13.0%
Cc1ccc(NC(=O)CN2CCN(C3CCCCC3)C(=O)C2=O)cc1,·,·,·,13.3%[46 µM],·
Cc1ccc(-c2noc(CN3CCN(c4ccccc4F)CC3)n2)cc1,6.8%[10 µM],-27.9%,11.2µM*,-22.9%,-13.8%
O=C(c1cccc(F)c1)N1CCC[C@@]2(CCN(Cc3ccccc3)C2)C1,?,·,-6.7%,·,17.8µM*
COC(=O)C1(C(=O)OC)CC2=CC(CC2=O)Cc2ccccc2[C@@H]1C[N+](=O)[O-] (some centres not stated),3.1%,·,9.5%,·,-4.1%
Cc1cccc(NC(=O)CCC(=O)N/N=C/c2ccco2)c1,9.1%[10 µM],0.1%,8.7%,-4.4%,-13.2%
COc1ccc(C2NC(=S)N3C(c4ccc(OC)cc4)NC(=S)N23)cc1 (configuration not stated),18.4%,2.3%[9.22 µM],11.2µM*,23.6%,?
Cc1ccc(-c2nc3ccccc3s2)cc1NC(=O)c1cc(-n2cnnc2)ccc1Cl,-9.7%,21.5%,?,16.2%,-21.6%
O=C(CCl)Nc1ccc(Oc2cnc3ccccc3n2)cc1,-47.2%,?,0.112µM*,?,-16.0%
C/C(CCN1CCc2nc(-c3ccccc3)c(-c3ccccc3)cc2C1)=N\O[C@@H](C)CN1CCCCc2nc(C)c(C)cc21,?,·,-11.0%[13.5 µM],·,·
O=C(NCc1cccs1)c1cc(-c2ccccc2)nc2ccccc12,-10.8%[10 µM],-14.9%,-0.4%,?,-13.1%
Cc1ccc(NC(=O)CN(C)CC(=O)Nc2ccc(N3CCOCC3)cc2)c([N+](=O)[O-])c1,-19.1%[10 µM],10.3%,2.0%,-16.4%,-15.2%
CC(C)CC(=O)Nc1ccc(-c2nc3ccccc3c(=O)[nH]2)cc1,-31.6%[10 µM],-7.6%,-15.0%,10.4%,-25.4%
Cc1ccc2c(c1)Oc1ccc([N+](=O)[O-])cc1C(=O)N2,-33.6%,-5.2%,7.9%,·,·
Cc1ccc(N(CC(=O)NCCSCc2ccco2)S(=O)(=O)c2ccc(F)cc2)cc1,7.2%[10 µM],-9.4%[9.22 µM],20µM*,?,·
CN(C)S(=O)(=O)c1ccc(Cl)c(NC(=O)COC(=O)CCSc2ccccc2)c1,0.1%[1.9 µM],0.3%,25.1µM*,-13.6%,-0.6%
Cc1ccc(NNC(=O)c2c(C)noc2C)cc1Cl,-6.2%[10 µM],6.3%[9.22 µM],28.2µM*,?,·
CCOC(=O)C(C(=O)OCC)C(C(=O)OCC)N1CCOCC1 (configuration not stated),-18.1%,11.6%,28.2µM*,?,22.4µM*
CC(C)Cn1c(-c2ccc(F)cc2)n[nH]c1=S,5.1%[10 µM],9.4%,?,-15.4%,28.2µM*
